High-throughput results (PubChem BioAssay)
Sampled rows, rich in hits. Any-hit rate of the full collection: about 4.3%.
Peg3 promoter: inhibitors of Peg3 promoter; inhibition, % at 20 µM; AID 588405; HeLa PEG-Prom luciferase reporter, luminescence, overnight; 360,000 compounds, 1.7% hits;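 active = inhibition of at least 50% at 20 µM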
HIF-2a inh: HIF-2a inhibition; 786-0 RCC cells HIF-2a reporter, luciferase luminescence, overnight; inhibition, % at 18.8 µM; 360,000 compounds, 0.72% hits;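 active = inhibition of the luminescence signal of 40% or more relative to plate controls, in a single-dose primary screen at 18.75 µM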
CHOP inhibitor: blocks CHOP induction under ER stress; CHO-K1 CHOP-promoter luciferase, tunicamycin-induced, 15-18 h; 220,000 compounds, 3.8% hits; inhibition, % at 10 µM; AID 2732;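 active = compounds that reduced the stress-induced luciferase reporter signal by more than about 70% of percent inhibition, limit read from the data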;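 also: 0% = tunicamycin plus vehicle and 100% = wells without tunicamycin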
MITF TRPM1 inh: inhibitors of MITF-driven TRPM1 promoter in melanoma cells. 330,000 compounds, 0.83% hits. AID 488899. SK-MEL-5 TRPM1 promoter luciferase, 24 h. inhibition, % at 12.5 µM;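 active = mean inhibition across replicates of 60% or more, whatever share of single replicates reaches that level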
KKLEB tox: CF airway cell cytotoxicity counter-screen; KKLEB CF airway cells viability, ATPlite luminescence, overnight; stronger effect = lower value; cells stimulated with P. aeruginosa culture filtrate; activity change (cytotoxicity), % at 5 µM; 360,000 compounds, 0.36% hits; AID 602141;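 active = corrected activity change at or below -50% at 5 µM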
CF NFkB inh: inhibitors of cystic fibrosis induced NF-kB; inhibition, % at 5 µM; KKLEB NF-kB-GFP reporter, PAF-induced, GFP fluorescence overnight; 360,000 compounds, 0.86% hits;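 active = at least 50% inhibition at 5 µM, scaled per plate between neutral and stimulator controls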;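 also: PAF is a Pseudomonas aeruginosa culture filtrate used as stimulus; plate controls were PAF-stimulated DMSO wells for no effect and unstimulated DMSO wells for full effect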
The depositor's hits bear a star; u = inconclusive; x = no result shown.

SMILES	Peg3 promoter	HIF-2a inh	CHOP inhibitor	MITF TRPM1 inh	KKLEB tox	CF NFkB inh
Cc1cc(C)cc(NC(=S)NCc2ccc3[nH]c4c(c3c2)CCCC4)c1	67*	0	55	9	-1	-1
C=CCC(C)(NCc1ccccc1)c1ccc(C)cc1 (stereo unspecified)	-7	9	75*	11	-20	9
CC(CC(=O)N(CCC1=CCCCC1)c1c(N)n(Cc2ccccc2)c(=O)[nH]c1=O)c1ccccc1 (stereo unspecified)	87*	-6	x	u	5	-12
O=C1NCCc2c1[nH]c1ccccc21	9	-1	8	16	-1	8
COC(=O)C[C@H]1CC[C@H](NC(=O)c2cccc(F)c2)[C@@H](CO)O1	x	-14	x	x	x	x
O=C(N/N=C\c1cc(Br)cs1)C1COc2ccccc2O1 (stereo unspecified)	-17	-22	80*	15	-4	7
COC(=O)Sc1nnc(-c2ccc(Br)cc2)o1	x	x	91*	x	x	x
COc1cccc(N(CC(=O)N2CCCCCC2)S(C)(=O)=O)c1	6	19	x	-7	5	7
CC(O)C(NS(=O)(=O)c1ccc(Cl)cc1)C(=O)OCC(=O)c1ccc2c(c1)NC(=O)CO2 (stereo unspecified)	-8	-5	x	14	-16	29
O=[N+]([O-])c1ccc(N/N=C/c2sc(N3CCOCC3)nc2-c2ccccc2)c(S(=O)(=O)Nc2ccccc2Cl)c1	68*	31	85*	65*	-29	26
CCCCN(Cc1ccco1)S(=O)(=O)c1ccc(-c2ccc(=O)[nH]n2)s1	-3	16	x	-8	26	6
Cc1nc(N2CCCC2)c2nnn(Cc3ccccc3Cl)c2n1	22	-8	73*	20	-21	-16
CCCCOc1ccc(C)cc1CN(CCO)CCO	1	14	4	-7	-15	3
CCCCN(C)CC(O)Cn1cc(/C=C/C(=O)c2ccc(C)cc2)c2ccccc21 (stereo unspecified)	100*	-52	x	7	-8	16
OCCNc1nnc(-c2ccccc2)c(-c2ccccc2)n1	20	10	x	0	4	-5
S=C(NCCSCc1ccc(Cl)cc1Cl)Nc1ccccc1	18	16	81*	3	-10	3
COc1ccc(C)cc1NCc1cc(=O)oc2cc(-c3ccccc3)c(O)cc12	-20	-42	93*	-35	-11	11
O=C(NCc1ccccc1)c1cc(C2COCCN2C(=O)CCc2ccccc2)on1 (stereo unspecified)	12	11	x	x	-2	-57
N#CC1=C(N)OC2=C(CCc3ccccc32)C1c1ccccc1Cl (stereo unspecified)	36	1	87*	19	-10	10
O=C(NC1CCCCC1)C(c1ccccc1)N(C(=O)c1cccs1)c1ccc2c(c1)OCO2 (stereo unspecified)	12	0	37	14	-9	15
Cc1cc(N2C(=O)C(O)=C(C(=O)c3cc4ccccc4o3)C2c2cccc(Br)c2)no1 (stereo unspecified)	15	-10	x	3	16	-33
COc1ccc(C(=O)N2CC3(CC(c4ccc(Cl)cc4)=NO3)C[C@H]2C(=O)NCC(N)=O)cc1 (stereo partly specified)	-21	10	24	-5	-5	-12
CCn1c(/C=C/c2ccccc2)nc2ccccc21	-137	-175	13	-4	-53*	-11
COc1ccc(CC(N)c2csc(Nc3ccc(C(=O)c4ccccc4)cc3)n2)cc1 (stereo unspecified)	66*	-41	x	x	-24	28
Cc1csc(=O)n1CC(=O)Nc1ccc(Cl)cc1F	3	15	x	0	-12	-26
SMILES	Peg3 promoter	HIF-2a inh	CHOP inhibitor	MITF TRPM1 inh	KKLEB tox	CF NFkB inh
COCCNC(=O)c1c(N)n(-c2cccc(C)c2)c2nc3ccccc3nc12	14	16	77*	11	-3	1
Cc1cc(C)c(C)c(C(=O)CSc2nnc(-c3ccc4[nH]c(C)c(C)c4c3)o2)c1C	17	-6	71*	8	-1	-8
COc1ccc(C(=O)C2CCCN(S(=O)(=O)c3ccccc3F)C2)c(C)c1 (stereo unspecified)	30	8	x	4	4	10
O=C1N=c2ccccc2=C1c1c(O)n(-c2cccc(F)c2)[nH]c1=O	1	-4	73*	8	1	-4
Cc1ccc(CN2C(=O)CSCC2(C)C(=O)Nc2c(C)cccc2C)cc1 (stereo unspecified)	x	13	x	x	x	x
COc1ccc(-c2csc(N(CCc3ccccc3)C(=O)COc3ccccc3)n2)cc1	4	28	32	-1	-4	-7
CCN(CC)C(=O)c1ccc(S(=O)(=O)N2CCC(c3nc4ccccc4s3)CC2)cc1	12	16	74*	38	8	-10
CC(Cc1n[nH]c(=S)n1N)c1ccccc1 (stereo unspecified)	5	8	x	4	1	-16
Cc1cc(C)nc(Nc2n[nH]c(COc3ccc(Cl)cc3)n2)n1	12	5	93*	17	-2	-16
O=C(Cc1ccccc1)N1CCNCC1	1	9	17	14	-9	-4
CCNC(=O)COc1ccc(/C=C2\COc3ccccc3C2=O)cc1OC	71*	17	x	-7	4	11
O=C(Nc1ccc2c(c1)OCO2)c1cc(C2CCCN(C(=O)CCc3ccccc3)C2)on1 (stereo unspecified)	-202	-213	x	x	5	-4
N#C/C(=N\Nc1ccc(Cl)cc1)C(N)=S	-31	-161	24	-7	-39	61*
O=C1c2ccccc2C(=O)c2c1cccc2-n1nnc2ccccc21	4	5	8	-1	-14	-10
CCN(CC)C(=O)CSc1nc(N)c(C#N)c(-c2cccs2)c1C#N	26	26	2	5	5	8
CCCCCCSC1=C(C#N)C(c2ccccc2)CC(=O)N1 (stereo unspecified)	2	26	77*	4	7	7
COc1cccc(/C=N/NC(=O)c2c(-c3ccccc3)noc2C)c1OC	-2	12	x	5	1	-15
Cc1cc([N+](=O)[O-])nn1Cc1ccc(C(=O)N/N=C/c2ccc(O)cc2O)cc1	56*	-2	46	53	-18	24
Cc1sc2nc(C(C)Nc3ccccc3N3CCOCC3)[nH]c(=O)c2c1C (stereo unspecified)	28	17	75*	8	8	0
CCOc1ccccc1NC(=O)Nc1ccc2c(c1)OCO2	-108	-146	x	-21	1	6
CC1CN(S(=O)(=O)c2ccc(C(=O)Nc3nnc(-c4ccccn4)o3)cc2)CC(C)O1 (stereo unspecified)	0	13	-14	-18	-8	0
CCCC1=Nc2cc(C(=O)NCCCOCC)ccc2Sc2ccccc21	4	12	x	72*	-4	48
CN1CCN(c2ccc(S(=O)(=O)N3CCCCC3)cc2NC(=O)/C=C/c2ccc(OC(F)F)cc2)CC1	76*	11	x	-2	-10	17
Cc1ccc2c(c1)c1c(n2CC(O)CNC(CO)(CO)CO)CCCC1 (stereo unspecified)	-1	8	11	-10	-4	7
